# An excerpt weighted towards active compounds, which were near 1.5% of everything screened.
# STK33 kinase inh – human STK33 kinase inhibition; Q9BYT3; purified STK33, MBP phosphorylation, ADP-Glo luminescence; inhibition, % at 10 µM; hit rate 0.073% among 320,000; AID 2661;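 active = inhibition at or above 25%, using the most active replicate where run in duplicate; inactive = inhibition below 25%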
# PP5 inh – blocks human protein phosphatase 5 activity. AID 1987. hit rate 0.18% among 320,000. purified PP5c, OMFP substrate fluorescence. inhibition, % at 6.7 µM;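 active = inhibition above the campaign's mean inhibition across all tested compounds plus 3 SD, cut at about 9.5% in these data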;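 also: 0% = DMSO only and 100% = 100 µM cantharidin control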
# Target sequence (P53041 whole entry, looked up): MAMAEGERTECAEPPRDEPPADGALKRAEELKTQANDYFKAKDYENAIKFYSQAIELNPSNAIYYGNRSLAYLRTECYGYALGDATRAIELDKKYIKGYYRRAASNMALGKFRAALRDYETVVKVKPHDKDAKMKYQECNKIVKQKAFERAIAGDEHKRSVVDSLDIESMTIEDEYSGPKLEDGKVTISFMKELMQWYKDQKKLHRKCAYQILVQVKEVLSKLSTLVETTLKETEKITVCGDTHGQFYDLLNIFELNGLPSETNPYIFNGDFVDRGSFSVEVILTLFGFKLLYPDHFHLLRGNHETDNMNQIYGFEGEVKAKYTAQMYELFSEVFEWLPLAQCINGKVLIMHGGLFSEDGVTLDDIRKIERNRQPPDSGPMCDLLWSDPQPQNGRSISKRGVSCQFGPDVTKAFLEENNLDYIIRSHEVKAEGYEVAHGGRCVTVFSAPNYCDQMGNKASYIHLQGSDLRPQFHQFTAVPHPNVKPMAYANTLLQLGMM
# PP1 counter – counter-screen for PP5 inhibitors: inhibitors of human PP1-alpha; P62136; purified PP1alpha, OMFP fluorescence; inhibition, % at 6.7 µM; hit rate 0.9% among 320,000;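 active = inhibition above the mean inhibition of all tested compounds plus 3 SD, computed separately for each screening campaign, cut at about 15% in these data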
# HIF act – HIF pathway transcriptional activation; hit rate 0.32% among 300,000; U2OS HRE-luciferase reporter, luminescence; normalized: DMSO 0%, desferrioxamine 100%; activation, % at 7.5 µM (by protocol);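 active = mean activation of at least 10% of the iron chelator positive control signal, with at least half of replicates also reaching 10%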
# DYRK1A inh – inhibitors of rat Dyrk1A kinase; ADP-Glo luminescence, NFATc1 peptide; Q63470; inhibition, % at 12.5 µM; hit rate 0.43% among 310,000; AID 504441; in the data active = inhibition above about 50%;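 also: plate controls were vehicle with enzyme for no effect and no enzyme for full effect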
# PP1 confirm – confirmation of human PP1 phosphatase inhibitors | shares compounds with PP1 counter | purified PP1alpha, OMFP substrate fluorescence | inhibition, % at 6.7 µM | hit rate 52% among 1,900 | AID 2358;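 active = mean PP1 inhibition above a set limit taken from the earlier primary screen, cut at about 15% in these data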
# PP5 counter – PP5 phosphatase inhibition, counter-screen for PP1 inhibitors. inhibition, % at 6.7 µM. purified PP5c, OMFP fluorescence. hit rate 4% among 1,900. shares compounds with PP1 counter;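 active = mean PP5 inhibition over triplicate wells above about 9.5% taken from the earlier PP1 screen, limit read from the data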
# The depositor's hits bear a star; nt = not tested or not shown.
SMILES,STK33 kinase inh,PP5 inh,PP1 counter,HIF act,DYRK1A inh,PP1 confirm,PP5 counter
Cc1cccc(-c2cc3nc(-c4ccccc4)cc(=O)n3[nH]2)c1,-1,0,23*,3,1,21*,3
COc1cc(/C=N/Nc2nc(Nc3ccccc3)nc(-n3nc(C)cc3C)n2)cc(OC)c1OC,0,6,24*,0,-1,34*,3
Cc1c(C2C(C#N)=C(N)N(c3cccc([N+](=O)[O-])c3)C3=C2C(=O)CCC3)cnn1C (stereo not drawn),1,1,-3,0,nt,nt,nt
Cc1ccc(OCCN2C(=O)C(=O)c3cc(C)ccc32)cc1,3,0,18*,0,-6,8,-4
COc1ccc(-c2nn(C)c(=O)c3ccccc23)cc1NC(=O)Cn1nc(-c2ccccc2)c2ccccc2c1=O,-2,3,24*,0,8,18*,-2
COc1cc([N+](=O)[O-])cc(/C=N/NC(=O)c2cncc(Br)c2)c1O,-2,0,10,nt,4,nt,nt
CCNS(=O)(=O)c1ccc2nc(NC(=O)/C=C/c3cc(OC)c(OC)c(OC)c3)sc2c1,0,3,21*,0,-5,20*,-5
Cc1cc(NC(=O)C(C)SCC(=O)OCC(=O)Nc2c(C)cccc2C(C)C)no1 (stereo not drawn),1,4,2,nt,0,nt,nt
CCCCNC(=O)c1onc(CSc2ccc(C(C)C)cc2)c1C(=O)O,-2,1,4,-1,-7,nt,nt
COC(=O)c1sc(NC(=O)COc2cccnc2[N+](=O)[O-])c(C(=O)OC)c1C,0,5,27*,nt,nt,15,0
O=c1/c(=C/c2ccccn2)sc2nc3ccccc3n12,nt,2,5,2,9,nt,nt
CN(C)c1ccc(C2CNC(c3ccc(Cl)c([N+](=O)[O-])c3)c3[nH]c4ccccc4c32)cc1 (stereo not drawn),-2,4,21*,0,-1,17*,0
O=C(Nc1nc(-c2ccccn2)cs1)c1ccc2c(c1)OCCO2,0,4,39*,2,-1,43*,-3
CCOC(=O)c1cnc(-n2cc(C)cn2)nc1NCc1ccc2c(c1)OCO2,-2,2,21*,0,-12,65*,2
C#CCOCCOCCOCCNc1nc(N2CCN(C(=O)CCCCCCCCCCNC(=O)Cn3cc(C[C@@H](C)O)nn3)CC2)nc(N2CCN(C(=O)CCCCCCCCCCNC(=O)[C@@H](CCSC)n3cc(CCO)nn3)CC2)n1,-2,2,6,nt,-6,nt,nt
CCN(CC(=O)Nc1c(F)cccc1F)C(=O)/C=C/c1ccc2ccccc2n1,-1,-2,22*,0,nt,4,-4
CCN(CC(=O)NC1CCCC1)S(=O)(=O)c1ccc(F)cc1,-2,-6,-12,1,-9,nt,nt
O=c1c2[nH]c3ccc(F)cc3c2nc2n1CCCS2,-1,3,-1,0,-1,nt,nt
O=C(CN1C(=O)/C(=C\C=C\c2ccccc2)SC1=S)Nc1ccc(F)cc1,0,-3,23*,0,-4,13,-2
O=C(OCCCCN1C(=O)c2ccccc2C1=O)c1n[nH]c2ccccc12,0,0,-1,0,25,nt,nt
NC(=O)CC(NC(=O)Cc1ccc(Br)cc1)c1ccc(NCc2cc(F)ccc2F)c([N+](=O)[O-])c1 (stereo not drawn),0,5,5,0,-4,nt,nt
O=C(Oc1ccc(/C=N/Nc2ccccc2)cc1)c1ccccc1,-1,2,21*,-1,1,8,-3
CC(=O)Nc1ccc(SCc2c(C)noc2C)cc1,-2,-5,-3,0,3,nt,nt
CCOC(=O)c1csc(N/N=C2\CCCc3ccccc32)n1,1,3,3,1,3,nt,nt
Cc1ccc(NC2=CC(=O)C(=O)c3ccccc32)cc1,2,2,0,-7,7,nt,nt
SMILES,STK33 kinase inh,PP5 inh,PP1 counter,HIF act,DYRK1A inh,PP1 confirm,PP5 counter
Cc1cc(C(=O)NNC2CC(=O)N(c3ccc4ccccc4c3)C2=O)c(C)o1 (stereo not drawn),0,1,1,0,3,nt,nt
O=C(CCN1CCOCC1)Nc1ccc(Cl)cc1,-1,1,-2,0,3,nt,nt
C#CCOCCOCCOCCNc1nc(N2CCN(C(=O)CCCCCCCCCCNC(=O)[C@H](CCCCN)n3cc(CCO)nn3)CC2)nc(N2CCN(C(=O)CCCCCCCCCCNC(=O)[C@H](CCCCN)n3cc(C[C@@H](C)CC)nn3)CC2)n1,15,5,41*,nt,nt,13,0
O=C(CN1C(=O)/C(=C/c2ccccc2)SC1=S)Nc1ncc(Cc2ccccc2)s1,-1,3,22*,0,-4,20*,-2
Cc1c(NS(=O)(=O)c2ccc3c(c2)c(=O)n(C)c(=O)n3C)c(=O)n(-c2ccccc2)n1C,1,1,36*,0,-4,-2,-4
Cc1noc(C)c1COC(=O)COc1ccc2c(C)cc(=O)oc2c1,-4,1,19*,-1,0,17*,-4
C#CCOCCOCCOCCNc1nc(N2CCN(C(=O)CCCCCCCCCCNC(=O)[C@@H](CCSC)n3cc(CCO)nn3)CC2)nc(N2CCN(C(=O)CCCCCCCCCCNC(=O)[C@H](CCCN=C(N)N)n3cc(C[C@@H](C)CC)nn3)CC2)n1,0,4,49*,nt,4,39*,4
O=c1cc(-c2ccc([N+](=O)[O-])cc2)nc2cc(-c3ccc(F)cc3)[nH]n12,0,0,35*,0,-4,34*,1
COc1ccccc1NC(=O)COc1cccnc1[N+](=O)[O-],0,nt,nt,nt,nt,nt,nt
COc1ccc(S(=O)(=O)N2CCOCC2)cc1NC(=O)COC(=O)C1CC1C (stereo not drawn),0,0,-5,nt,1,nt,nt
CCOc1ccc(S(=O)(=O)N(CC(=O)N/N=C/c2ccc(-c3ccc([N+](=O)[O-])cc3)o2)c2ccccc2)cc1,0,2,33*,3,0,35*,0
CC1CCc2c(sc(NC(=O)COC(=O)c3ccc(O)cc3)c2C#N)C1 (stereo not drawn),-2,0,-1,-1,nt,nt,nt
COc1ccc(OC)c(Cc2nnc(CCC(=O)N3CCCCC3c3nccs3)o2)c1 (stereo not drawn),-1,-1,1,2,4,nt,nt
CCOC(=O)c1[nH]c2ccccc2c1CCCN1C(=O)c2ccccc2C1=O,-6,4,32*,-1,-5,25*,1

# Screening results as filed in PubChem BioAssay.
